Bioassay records: PubChem BioAssay, National Center for Advancing Translational Sciences (NCATS)
Methyltransferases: Primary Screen for Target Class Profiling of Small Molecule Inhibitors of Methyltransferases; AID 1745853, 2022; purified enzyme, MTase-Glo SAH luminescence; stronger effect = lower value; 25,000 compounds, 3.9% hits; calls only at 40 µM; call rule not given here
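Each enzyme was assayed with SAM and its substrate. SAH formation detected by MTase-Glo luminescence; single-point 40 uM screen[…].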
Of the large screens only hits and unclear results are named; the others gave an inactive call. This is one part of a sample in which hits are shown more often than they occur.

COc1ccc(N2C(=O)c3cc4sccc4n3CC2(C)C(=O)NC2CCC(C)CC2)cc1Cl (configuration not stated)	none
C=C1CC[C@@H](O)[C@]2(C)C[C@H]3OC(=O)C(=C)[C@H]3CC12 (some centres not stated)	none
Cc1ccc(C)c(Cn2nc3n(C(C)C)c(=O)c4ccc(C(=O)NC(C)C)cc4n3c2=O)c1	none
O=c1[nH]c2cc(Br)c(S(=O)(=O)NCCN3CCN(c4ccccc4F)CC3)cc2[nH]1	none
CCCSc1nc(N[C@@H]2C[C@H]2c2ccc(F)c(F)c2)c2nnn([C@@H]3C[C@H](OCCO)[C@@H](O)[C@H]3O)c2n1	Methyltransferases active
CC(=O)Nc1c2n(c3ccccc13)CC(C)(C(=O)NC1CCCC1)N(Cc1ccco1)C2=O (configuration not stated)	none
Cc1c(OCC(F)(F)F)ccnc1CS(=O)c1nc2ccccc2[nH]1 (configuration not stated)	Methyltransferases active
CC(C)CCn1c(=O)c2ccc(C(=O)NC(C)C)cc2n2c(=O)n(CC(=O)c3ccc(Cl)cc3)nc12	none
CCCCCc1ccc(/C=C/C(=O)Nc2cc(Cl)ccc2C(=O)O)cc1	Methyltransferases active
C=C(C)C(=O)OC1CC2(C)OC(=CC2=O)C(=C)CC2OC(=O)C(COC)C12 (configuration not stated)	Methyltransferases active
Cc1ccc(NC(=O)CSc2nnc3n(CCc4ccccc4)c(=O)c4ccccc4n23)cc1C	none
CCCN1C(=O)c2c(C(=O)NCc3ccc(N(C)C)cc3)ncn2CC1(C)C(=O)NCc1ccc(OC)cc1 (configuration not stated)	none
C=C1C(=O)O[C@@H]2[C@H]3C(C)=CC(=O)C3=C(C)CC[C@@H]12	none
COc1cccc(CNC(=O)Cn2ccc3cc(S(=O)(=O)N4CCCCC4)ccc32)c1OC	none
O=C(NCc1ccccn1)c1ccc2c(=O)nc3c(-c4cccc(F)c4)n[nH]n3c2c1	none
CCCCCCCC/C=C\CCCCCCCC(=O)NCCc1ccc(O)c(O)c1	none
COc1cc(C(=O)NC(=S)Nc2cccc(NC(=O)c3ccccc3)c2)cc(OC)c1OC	none
CC(C)CNC(=O)c1ccc2c(=O)n(CC(C)C)c3nn(Cc4ccccc4)c(=O)n3c2c1	none
COc1ccc(CCO[C@@H]2O[C@H](CO[C@@H]3OC[C@H](O)[C@H](O)[C@H]3O)[C@@H](O)[C@H](O)[C@H]2O)cc1	Methyltransferases active
Cc1ccc(Cn2c(=O)c3ccccc3n3c(=O)n(CC(=O)c4cccc(Cl)c4)nc23)cc1	none
CC(C)CCNC(=O)C1(C)Cn2nc(C(=O)N3CCN(C4CCCCC4)CC3)cc2C(=O)N1C (configuration not stated)	none
CS(=O)(=O)N1CCc2c(-c3cnc(N)nc3)nc(N3CCOCC3)nc21	none
O=C(Nc1ccc(F)c(Cl)c1)N1CCn2cccc2C1Cc1ccccc1 (configuration not stated)	Methyltransferases active
COc1ccc(Cn2c(=O)c3ccccc3n3c(-c4ccc(O)cc4)nnc23)cc1	none
Clc1ccc(C2(c3ccc(-c4cn[nH]c4)cc3)CCNCC2)cc1	Methyltransferases active
CN1CCC(c2c[nH]c3ccc(NC(=O)c4ccc(F)cc4)cc23)CC1	Methyltransferases active
CCCn1c(=O)c2ccc(Cl)cc2n2c(=O)n(CC(=O)c3ccc(Br)cc3)nc12	none
Cc1cccc(CN2C(=O)c3ccc(-c4ccco4)n3CC2(C)C(=O)NCc2ccc(Cl)cc2)c1 (configuration not stated)	none
C=CC(C)(O)CC/C=C(\C)C(=O)O[C@@H]1[C@@H](O)[C@H](OC(C)(C=C)CC/C=C(\C)C(=O)O[C@@H]2O[C@H](CO)[C@@H](O)[C@H](O)[C@H]2O)O[C@H](CO)[C@H]1OC(=O)/C(C)=C/CCC(C)(O)C=C (some centres not stated)	none
CCC(C(=O)NCCc1ccccc1)n1ccc2cc(S(=O)(=O)N3CCCCC3)ccc21 (configuration not stated)	none
O=C1CN(Cc2ccccc2F)S(=O)(=O)c2ccccc2N1Cc1cccc(F)c1	none
COc1ccc(Nc2nc3c(S(=O)(=O)c4ccc(F)cc4)nnn3c3ccccc23)cc1	none
CC(C)CCN1C(=O)c2cc3occc3n2CC1(C)C(=O)NC1CCCC(C)C1C (configuration not stated)	none
COC(=O)c1ncn2c1C(=O)N(Cc1ccc(OC(C)C)cc1)C(C)(C(=O)NC1CCCCC1)C2 (configuration not stated)	none
O=C(c1ccccc1)c1ccc2nc(NC(=O)c3csc(C4CCN(c5ncnc6ccsc56)CC4)n3)[nH]c2c1	Methyltransferases active
CCC1c2ccc(C)n2CCN1C(=O)Nc1cc(C)ccc1C (configuration not stated)	none
O=C(Cn1c(=O)oc2cc(S(=O)(=O)N3CCCC3)ccc21)NCCc1ccc(Cl)cc1	none
Cc1ccc(Cn2c(=O)c3ccccc3n3c(-c4cccc(Cl)c4)nnc23)cc1	none
C=C1C(=O)OC2/C=C(\C)CC/C=C(\C(=O)O)CC/C=C(\C)CCC12 (configuration not stated)	none
CC1(C(=O)NC2CCCCC2)Cn2c(cc3ccccc32)C(=O)N1Cc1ccccc1 (configuration not stated)	none
Nc1nc(N)c(N=O)c(OCC2CCCCC2)n1	none
O=C(Cn1nc2n(CCc3ccccc3)c(=O)c3ccccc3n2c1=O)c1ccccc1	none
c1ccc(CN2CCn3c4c(c5cc(C6CCCCC6)ccc53)CCCC42)cc1 (configuration not stated)	none
O=C(Cn1nc2n(CCc3ccccc3)c(=O)c3ccccc3n2c1=O)Nc1ccc(F)cc1F	none
CNC(=O)c1ccccc1Nc1nc(Nc2ccc(N3CCNCC3)cc2)ncc1Cl	Methyltransferases active
CCCn1c(=O)c2ccccc2n2c(=O)n(CC(=O)Nc3cc(OC)cc(OC)c3)nc12	none
Cc1ccc(Cn2c(=O)c3ccccc3n3c(=O)n(CC(=O)Nc4ccc(C)c(C)c4)nc23)cc1	none
CSCCC(NC(=O)c1ccccc1NC(=O)c1ccc(C)cc1)C(=O)O (configuration not stated)	none
COc1ccc(NC(=O)Cn2c(=O)oc3cc(S(=O)(=O)N4CCCC4)ccc32)cc1	none
O=C([C@@H]1CCCN(c2ccc3[nH]c(C4(n5cc(Cl)cn5)CC4)nc3n2)C1)N1CCCC1	Methyltransferases active
COc1cccc(-c2[nH]cnc2-c2ccccc2)c1OCCCN(C)C	none
CC1(C(=O)NC2CCCC2)Cn2c(ccc2-c2ccco2)C(=O)N1Cc1ccccc1 (configuration not stated)	none
CCCC(=O)NCCc1c2n(c3ccc(OC)cc13)CCCc1ccccc1-2	Methyltransferases active
Cc1ccc(NC(=O)Cn2c(=O)oc3cc(S(=O)(=O)N4CCCCC4)ccc32)cc1C	none
CCC(C)NC(=O)c1cc2n(n1)CC(C)(C(=O)NC1CCCCCC1)N(C)C2=O (configuration not stated)	none
COCCNC(=O)c1ccc2c(=O)nc3c(-c4ccccc4)n[nH]n3c2c1	none
CC1(C(=O)NC2CCCCCC2)Cc2ccccc2C(=O)N1Cc1cccnc1 (configuration not stated)	none
CCCN1C(=O)c2c(C(=O)NCc3ccc(OC(C)C)cc3)ncn2CC1(C)C(=O)NC1CCCC1 (configuration not stated)	none
COc1ccc(Cl)cc1NS(=O)(=O)c1ccc2c(c1)n(C)c(=O)n2C	none
CCC(C)(O)C(O)C(=O)OCc1ccc(O[C@@H]2O[C@H](CO)[C@@H](O)[C@H](O)[C@H]2O)c(OC)c1 (some centres not stated)	none
COc1ccc(OC)c(Nc2nc3c(S(=O)(=O)c4ccc(F)cc4)nnn3c3ccccc23)c1	none
